Bioassay records (PubChem BioAssay)
Sampled rows, rich in hits. Any-hit rate of the full collection: about 19%.
KB-V1 cytotox = KB-V1 MDR subline cytotoxicity. 400,000 compounds, 3.4% hits. KB-V1 MDR cells viability, CellTiter-Glo, 72 h. Potency, µM (top dose mostly 46.1 µM), actives largely listed as cytotoxic. AID 1347076; further: nearly all actives have a fitted effect of over 60% in size
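Luminescent ATP read-out (CellTiter-Glo, 10 min) measures survival of drug-selected KB-V1 MDR cells after 72 h, 37 degrees C compound exposure. Medium: phenol-red-free DMEM, 10% FBS. Values from fitted concentration-response curves.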
HT1080 IDH1KD tx = toxicity to HT-1080 IDH1 knockdown cells (counter line); 360,000 compounds, 2% hits; Potency, µM (series often up to 46.1 µM), usual class: cytotoxic; HT-1080 IDH1 knockdown viability, ATP luminescence, 48 h
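HT-1080-IDH1KD cells (IDH1 knocked down), 750/well in RPMI with 5% FBS, treated with compound 48 h at 37 degrees C. Viability by CellTiter-Glo luminescence, normalised to DMSO and no-cell wells; concentration-response curves classed.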
KB-3-1 cytotox = kills parental KB-3-1 adenocarcinoma cells. KB-3-1 viability, CellTiter-Glo ATP luminescence, 72 h. Potency, µM (titrated, usually from 46.1 µM), actives largely listed as cytotoxic. 400,000 compounds, 1.4% hits; further: nearly all actives have a fitted effect of over 60% in size
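Using CellTiter-Glo luminescence, growth of non-resistant KB-3-1 adenocarcinoma cells is assessed 72 h after pin-tool compound addition at 37 °C. Normalized responses across the concentration series yield fitted curves.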
DT40 TDP1 CPT = DT40-hTDP1 cell growth loss with CPT; chicken DT40 Tdp1-/-;hTDP1 cells + 20 nM CPT, ATP luminescence, 48 h; Potency, µM (top dose mostly 46.2 µM), hits mostly inhibitors; 420,000 compounds, 12% hits; AID 686979; further: nearly all actives have a fitted effect of over 55% in size
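Cell growth measured by CellTiter-Glo luminescence after a minimum 48 h, 37 C compound exposure with 20 nM CPT in Tdp1-knockout DT40 cells stably expressing hTDP1, seeded 400/well; qHTS titration format.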
TDP1 cell noCPT = qHTS for Inhibitors of human tyrosyl-DNA phosphodiesterase 1 (TDP1): qHTS in cells in absence of CPT; Potency, µM (highest dose often 46.2 µM), most hits filed as inhibitors; DT40 Tdp1-/- hTDP1 cells, no CPT, ATP luminescence, 48 h; 420,000 compounds, 15% hits; further: nearly all actives have a fitted effect of over 55% in size
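Chicken DT40 Tdp1-/- cells complemented with human TDP1, screened without camptothecin (DMSO vehicle only), 400 cells/well. Compounds pin-transferred, cells incubated at 37 °C for at least 48 hr. Growth read as ATP-dependent luminescence (CellTiter-Glo, 30 min at RT).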
HT1080-NT tox = kills 2HG-producing HT-1080-NT fibrosarcoma cells | HT-1080-NT fibrosarcoma viability, CellTiter-Glo ATP luminescence, 48 h | Potency, µM (doses to about 46.1 µM), most hits filed as cytotoxic | 360,000 compounds, 1.6% hits | AID 686970;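 further: NT is the 2HG producing partner of a matched IDH1 knockdown line; nearly all actives have a fitted effect of over 55% in size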
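HT-1080-NT; 750 cells/well; 5% FBS RPMI; 48 h compound, 37 degrees C; CellTiter-Glo luminescence; curve fitting and curve-class assignment.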
Hits are given with their value; 0 = inactive; ? = inconclusive; - = no result shown. The call rests on the fitted dose curve; in most records, active means well fitted curve in the direction sought with a large enough effect; inconclusive means small, poorly fitted or top-dose-only effect, or another doubt; inactive means no such curve, though single readings can be large; an effect the other way counts as inactive or inconclusive.

SMILES	KB-V1 cytotox	HT1080 IDH1KD tx	KB-3-1 cytotox	DT40 TDP1 CPT	TDP1 cell noCPT	HT1080-NT tox
Cn1c(-c2cccc([N+](=O)[O-])c2)cnc1NCc1cccc([N+](=O)[O-])c1	?	0	0	?	?	0
CCSc1ccccc1C(=O)Nc1cc(OC)c(OC)c(OC)c1	?	0	0	0	?	0
COCCn1c(SCC(=O)Nc2cccc(NC(C)=O)c2)nc2c([nH]c3ccccc32)c1=O	0	0	0	?	3.3µM	0
COc1cc(C2C(C#N)=C(C)NC3=C2C(=O)c2ccccc23)cc(OC)c1OC (stereo unspecified)	?	0.79µM	2.1µM	1µM	0.58µM	0.89µM
Cc1ccc(CNC(=O)C(=O)NCC2OCCN2S(=O)(=O)c2ccc3c(c2)OCCO3)cc1 (stereo unspecified)	?	0	0	25.9µM	0	0
Cn1cc(-c2cc3n(n2)CCC(=O)N3CCCC(=O)Nc2ccccc2F)c2ccccc21	0	-	0	?	23µM	-
Cc1nnc(NC(=O)C2CC(=O)N(Cc3ccccc3)C2)s1 (stereo unspecified)	0	0	0	0	0	?
CN(C)c1cc(F)c(C=O)cc1F	0	-	0	0	0	-
Cc1ccc(-n2nnnc2SCn2nnc3ccccc3c2=O)cc1	0	0	0	?	13µM	0
O=C(CCNC(=O)c1ccccc1Cl)Nc1cccc(C(F)(F)F)c1	0	0	0	0	0	0
COC(=O)CN1C(=S)N(c2ccc(Cl)cc2)C(=O)C1CC(=O)Nc1ccc(Cl)cc1 (stereo unspecified)	0	?	0	0	?	?
CCOc1ccccc1NC(=O)c1cnc(NS(=O)(=O)c2ccccc2)nc1	?	0	0	0	?	0
Cc1nn(Cc2ccccc2Cl)c(C)c1NC(=O)c1ccn(C)n1	?	0	0	8.2µM	12µM	0
Cc1nc2ccccc2c2oc(C(=O)N3CCN(C4CCCCC4)CC3)cc12	0	0	0	20.6µM	11.6µM	0
CCN(CC)S(=O)(=O)c1ccc2c(c1)c(=O)c(C(=O)N(C)Cc1ccccc1)cn2C	0	-	0	0	0	-
Cc1cc(C(=O)N2CCN(c3ccc([N+](=O)[O-])cc3)CC2)n[nH]1	0	0	0	3.3µM	2.6µM	0
CCOC(=O)c1c(C)[nH]c(C(=O)OCC(=O)NCc2ccccc2)c1C	0	0	0	?	?	0
Cc1ccc(-n2c(C)nnc2SCC(=O)N2CCc3ccccc3C2)cc1C	9.2µM	0	0	0	?	0
Cc1cc(Cl)ccc1NC(=O)CN1C(=O)C(=O)c2ccccc21	0	-	0	5.8µM	4.11µM	-
CC(=O)Nc1cccc(C(=O)OCc2csc(CC(=O)Nc3ccccc3C)n2)c1	20.6µM	0	0	0	0	0
COc1ccccc1-n1c(/C=C/c2c(C)n(C)c3ccccc23)nc2ccccc2c1=O	-	-	-	?	3.66µM	-
COc1ccc(C#Cc2c(-c3ccccc3)n(-c3ccccc3)c3ccc(CO)cc23)cc1	?	?	0	?	?	?
CC1(C(=O)Nc2ccc(Cl)cc2)Cc2c(-c3cccc(C(F)(F)F)c3)ccnc2O1 (stereo unspecified)	?	?	?	?	23.1µM	?
Cc1[nH]n(-c2ccccc2)c(=O)c1C(=O)c1ccc([N+](=O)[O-])cc1	?	0	0	?	?	0
CC1CN(c2nc3ccccc3nc2SCC(=O)Nc2cccc(C(F)(F)F)c2)CC(C)O1 (stereo unspecified)	0	0	23µM	15µM	26µM	?
COc1cc(CN2CCN(c3cccc(Cl)c3)CC2)cc(OC)c1OC	2.31µM	7.08µM	3.66µM	7.31µM	5.8µM	8.91µM
N#C/C(=C(/O)COC(=O)c1cccnc1Cl)c1nc2ccccc2[nH]1	0	0	0	18µM	23µM	0
COc1ccc(-c2noc(CCC(=O)N3CCN(c4cccc(OC)c4)CC3)n2)cc1	0	0	0	?	16µM	0
CCCCNCc1nc2ccccc2c(=O)[nH]1	0	0	0	0	0	0
O=C(NC(c1ccccc1)C(Cl)(Cl)Cl)c1ccccc1 (stereo unspecified)	?	0	0	20.6µM	20.6µM	0
